# High-throughput results deposited in PubChem BioAssay by several laboratories.
# Rows were chosen to be rich in hits. Some 4.3% of all compounds tested hit in one or more screens of this group.
# GRIN3A LBD mod: NR3A (human) ligand-binding domain modulation. NR3A LBD differential scanning fluorimetry, Tm shift; 0% = protein alone, 100% = glycine-bound protein. Tm shift relative to glycine control, % at 25 µM. hit rate 2.5% among 340,000. AID 1259313;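 active means melting temperature shift of at least 10% of the positive control shift, at one fixed dose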
# NadD block: inhibitors of Staphylococcus aureus NadD; purified NadD enzyme, colorimetric absorbance read-out; inhibition, % at 20 µM; hit rate 0.78% among 360,000; in the data active means inhibition above about 26%
# FAS TE block: blocks the thioesterase domain of human fatty acid synthase. P49327. hit rate 0.67% among 360,000. recombinant FAS-TE, OMFH fluorogenic substrate, fluorescence endpoint. inhibition, % at 15 µM;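 active means compounds whose normalised, plate-corrected inhibition of enzyme fluorescence in the single-dose primary screen is 50% or more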;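 further: 0% = DMSO with enzyme and 100% = substrate without enzyme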
# rCAG binder: r(CAG) repeat RNA binding | TO-PRO-1 dye displacement fluorescence | inhibition, % at 3 µM | hit rate 1.3% among 370,000 | AID 651821;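 active means inhibition above the plate cutoff, the mean of all test compounds on that plate plus 3 SD, cut at about 35% in these data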;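 further: 0% = DMSO alone and 100% = 100 µM mitoxantrone as full dye displacement; higher means more dye released from RNA so lower well fluorescence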
# * hit, by the source's call; . = no result shown.
SMILES,GRIN3A LBD mod,NadD block,FAS TE block,rCAG binder
CCCNC(=O)CN(CCc1ccccc1)S(C)(=O)=O,13*,-3,-4,-3
Cc1cc(NC(=O)CN2C(=O)NC(CC(C)C)C2=O)ccc1Br (centres undefined),29*,-7,7,2
CC(CCN1CCC(C(O)(c2ccccc2)c2ccccc2)CC1)Oc1cccc(F)c1 (centres undefined),.,.,.,1
COC(=O)C1=C(C)N(C)C(=NCC2CC2)NC1CCc1ccccc1 (centres undefined),.,.,.,7
O=C(N/N=C/c1ccc(O)cc1)c1cc(-c2ccccc2)nc2ccccc12,13*,2,3,24
Cc1ccc(C(=O)Nc2nc(-c3ccccn3)cs2)o1,8,7,-6,8
Cc1ccc(-c2ccnc(=S)[nH]2)cc1,10*,3,-5,2
Cc1ccc(NC(=O)CCN2C(=O)C3C4CCC(C4)C3C2=O)cc1Cl (centres undefined),18*,9,-1,-2
CC(=O)NC1CCCc2c1cnn2-c1ccc(C(C)(C)C)cc1 (centres undefined),1,-6,-3,-8
CCOc1cc(/C=N/NC(=O)c2cc3c(ccc4ccccc43)o2)ccc1O,28*,14,0,20
CNC(=O)N(O)C1N(NC(=O)Nc2ccccc2)C(=S)SC1(C)C (centres undefined),0,-3,-14,-2
COc1cc(OC)c2cc(C(=O)N/N=C/c3ccccc3O)[nH]c2c1,37*,10,5,9
Cc1cc(/C=C2\SC(=Nc3ccc(F)cc3)NC2=O)c(C)n1-c1ccc(S(N)(=O)=O)cc1,7,65*,7,22
CCc1ccc(N2C(=O)Nc3ccc(Br)cc3C2(O)C(=O)NCCN(C)C)cc1 (centres undefined),2,-4,-6,5
Cc1[nH]nc2c1C(c1ccc(Br)cc1)N(c1ccccc1)C2=O (centres undefined),.,.,.,3
O=C(CSc1nc2ccccc2nc1N1CCCC1)N1CCN(C(c2ccccc2)c2ccccc2)CC1,.,.,.,8
COC(=O)[C@]12C[C@H](CC(=O)NCCc3ccccc3OC)C(=O)N(Cc3ccc(Cl)cc3Cl)C1=C[C@H](C1CCCC1)O[C@@H]2C,.,.,.,7
CCOC(=O)[C@@]12CCC3=C1N(CCC3)C(=O)[C@H](CC(=O)NCc1ccccc1)C2,.,.,.,0
Oc1ccccc1Cn1nnc2ccccc21,3,-8,-4,1
Cc1ccc(N2C(=O)C3C4C=CC(CNC(=S)Nc5ccc(Cl)cc5)(O4)C3C2=O)cc1 (centres undefined),12*,8,20,6
COCc1[nH]nc2c1C(c1ccc(F)cc1)N(c1ccc(OC)cc1)C2=O (centres undefined),.,.,.,3
c1ccc(-c2c[nH]c3ccc(OCc4ccc5ccccc5n4)c(-c4ccccc4)c23)cc1,.,.,.,14
Cc1c(C(=O)N/N=C/c2ccc(O)c(Br)c2)sc(N)c1C#N,14*,9,-7,12
Cc1ccc(/C=C2\SC(=S)N(NS(=O)(=O)c3ccc(C)cc3)C2=O)cc1,-9,19,13,8
Cc1ccc(NC(=O)Nc2ccc(Cl)cc2)c(Br)c1,35*,-6,-2,7
SMILES,GRIN3A LBD mod,NadD block,FAS TE block,rCAG binder
S=C(NCCC(c1ccccc1)c1ccccc1)Nc1cccc(Cl)c1,16*,-3,28,9
CCCNC(=O)Cn1c(=O)/c(=C/c2ccc(-c3cccc([N+](=O)[O-])c3)o2)s/c1=C\C(=O)C(C)(C)C,-1,18,-72,15
COc1ccc(OC)c(N/C(=N/c2nc(C)cc(C)n2)NC(C)=O)c1,2,-9,1,2
Cc1ccc(NC(CC(=O)c2ccccc2)C(=O)O)cc1Cl (centres undefined),-5,-12,4,3
CN(C)CCN(Cc1ccco1)S(=O)(=O)c1ccc(-c2ccc(=O)[nH]n2)s1,14*,-4,-5,2
CCN(CC)S(=O)(=O)c1ccc(Cl)c(NC(=S)NC(=O)C2CCCC2)c1,-6,0,33,5
Cc1cc(C)cc(NC(=O)c2ccc(NC(=O)c3ccco3)cc2)c1,18*,-5,15,-2
O=[N+]([O-])c1ccc(CSc2ccc(S(=O)(=O)N3CCCCC3)cn2)cc1,-1,-6,43,8
O=C(CSc1nc2ccccc2c(=O)[nH]1)Nc1ccc(N2CCOCC2)cc1,17*,-1,-5,-1
CC1=CC(O)(c2ccccn2)P(=O)(c2ccccc2)C=C1C (centres undefined),.,.,.,0
Cc1ccc(OCCNC(=O)CCNS(=O)(=O)c2ccc(C)cc2)cc1,-3,-9,-1,-4
CC(C)CNC(=O)C1CSCCS(=O)(=O)N1Cc1ccccc1 (centres undefined),.,.,.,-1
C=C(C)C(O)CC/C(C)=C/Cc1c(O)ccc(C(=O)/C=C/c2ccc(O)cc2)c1O (centres undefined),15*,-1,8,27
O=C(NCCc1c[nH]c2ccccc12)OCc1cn(Cc2cc(F)ccc2F)nn1,.,.,.,4
COc1ccc(/C=N/NC(=O)c2c(-c3ccccc3)noc2C)cc1,2,-3,-3,-2
COc1ccc(C(=O)N/N=C/c2ccc(SC)cc2)cc1,10*,4,-3,0
CCN(CC)c1ccc(C=N/C(C#N)=C(\N)C#N)cc1,27*,-7,-2,-1
CCOC(=O)c1c(N)sc2c(NC(C)=O)cccc12,31*,5,-6,-2
O=C(Nc1cccnc1)c1ccc(COCC(F)(F)F)cc1,11*,-2,-10,-2
Cc1cc2nc(-c3cccc(Cl)c3)c(Cc3cccc(Cl)c3)n2c(C)c1Br,.,22,20,35*
COC(=O)c1cc(NS(=O)(=O)c2ccc(N3CCCCC3)c([N+](=O)[O-])c2)cc(C(=O)OC)c1,6,3,32,69*
CNS(=O)(=O)/C=C/c1ccccc1CCNC(=O)OC(C)(C)C,.,.,.,2
Cc1ccc(NCCC(=O)c2cccs2)cc1,13*,-9,7,-2
CC(Oc1ccc(Cl)cc1Cl)C(=O)NNC(=O)c1cccnc1 (centres undefined),-2,-5,-5,2
Cc1cc(-c2nc3cc(F)ccc3s2)ccc1N,13*,2,10,1
SMILES,GRIN3A LBD mod,NadD block,FAS TE block,rCAG binder
CCCc1c(C(=O)N/N=C/c2ccc(OCc3ccc(F)cc3)cc2)nnn1-c1nonc1N,.,7,-4,4
COc1cccc(CNC(=O)C2CCN(c3nc(OC)nc(OC)n3)CC2)c1,.,.,.,2
Cn1cccc1-c1nc2ccc(NC(=O)c3cccs3)cc2[nH]1,16*,-4,-4,5
CCN(CC)c1ccc(/C=N/NC(=O)c2cc3ccccc3[nH]2)cc1,14*,5,14,17
COc1ccccc1Nc1ncnc2c1cnn2-c1cccc(C)c1,0,-4,19,-3
CCc1ccc2c(c1)/C(=N/N(C)C(=S)NC)C(=O)N2,13*,2,1,2
